Assay outcomes deposited in PubChem BioAssay by National Center for Advancing Translational Sciences (NCATS).
D3 antag – blocks the human D3 dopamine receptor; P35462; D3R cells, DiscoveRx beta-arrestin luminescence, antagonist mode; stronger effect = lower value; AID 652054; max response, negative = inhibition, %; 360,000 tested, 2.5% active; in the data active means max response below about -50%; inconclusive means no clear call, values can overlap the other calls; further: on the % scale 0 is the no-effect control and ±100 the full control effect
Target sequence (P35462 whole entry, looked up): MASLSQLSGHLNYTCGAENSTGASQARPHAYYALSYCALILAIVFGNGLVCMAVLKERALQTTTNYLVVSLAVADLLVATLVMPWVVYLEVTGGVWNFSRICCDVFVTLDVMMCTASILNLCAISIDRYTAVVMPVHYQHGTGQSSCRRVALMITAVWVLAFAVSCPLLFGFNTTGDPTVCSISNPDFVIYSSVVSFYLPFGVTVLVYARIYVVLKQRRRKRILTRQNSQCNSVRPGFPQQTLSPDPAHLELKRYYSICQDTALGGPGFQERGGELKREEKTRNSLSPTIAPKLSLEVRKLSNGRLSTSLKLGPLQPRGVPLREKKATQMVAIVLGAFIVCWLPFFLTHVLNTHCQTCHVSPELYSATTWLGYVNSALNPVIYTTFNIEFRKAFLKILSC
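Cells expressing the human receptor were seeded at 1500 cells/well, incubated overnight at 37 degrees C in 5% CO2, then exposed to library compounds with dopamine controls for 90 minutes at 37 degrees C before luminescent detection.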
SW480 rereplic – induces DNA re-replication in SW480 colon adenocarcinoma cells | SW480 DNA re-replication, Hoechst DNA content imaging, 48 h | Potency, µM (doses to about 46.1 µM), for the others: at the highest dose re-replication activation, most hits filed as activators | 340,000 tested, 1.8% active | AID 624297; further: potency means the concentration at half of the fitted maximal effect; % of control where 0% means no effect; nearly all actives have a fitted effect of over 55% in size
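250 cells/well; 23 nL cpd via pin tool; 48 hr, 37 C, 5% CO2; Hoechst 40 min; imager read of total nuclear intensity, ex 405/em 500-530 nm.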
MCF10A rerep – induces DNA re-replication in MCF 10a normal breast cells | MCF 10A DNA re-replication, Hoechst nuclear intensity, 48 h | Potency, µM (doses to about 46.1 µM), inactives show top-dose activity, positive = re-replication, usual class: activators | 350,000 tested, 2.9% active; further: potency means the concentration at half of the fitted maximal effect; % of control where 0% means no effect; nearly all actives have a fitted effect of over 50% in size
KB-3-1 tox – kills parental KB-3-1 adenocarcinoma cells | KB-3-1 viability, CellTiter-Glo ATP luminescence, 72 h | Potency, µM (top dose mostly 46.1 µM), hits mostly cytotoxic | 400,000 tested, 1.4% active | AID 1347075; further: potency means the concentration at half of the fitted maximal effect; on the % scale 0 is the no-effect control and ±100 the full control effect; nearly all actives have a fitted effect of over 60% in size
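KB-3-1 parental drug-naive adenocarcinoma cells in DMEM/10% FBS, incubated 72 h at 37 C with pin-transferred compounds across a concentration series. Viability by CellTiter-Glo luminescence; concentration-response curves fitted after normalization.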
D3 ag – D3 dopamine receptor (human) agonism | P35462 | D3R DiscoveRx beta-arrestin cells, luminescence, 90 min | max activation, % | 410,000 tested, 0.58% active; in the data active means max activation above about 30%; further: 0% is about no effect
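Agonist-mode cell screen: cells plated at 1500/well and incubated overnight at 37 °C, then exposed to library compounds for 90 min at 37 °C. Detection reagent was added for 30–60 min at room temperature, and luminescence was read.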
KB-V1 cytotox – kills drug-selected multidrug resistant KB-V1 cells. KB-V1 MDR cells viability, CellTiter-Glo, 72 h. Potency, µM (doses to about 46.1 µM), hits mostly cytotoxic. 400,000 tested, 3.4% active. AID 1347076; further: potency means the concentration at half of the fitted maximal effect; on the % scale 0 is the no-effect control and ±100 the full control effect; nearly all actives have a fitted effect of over 60% in size
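Cells of the MDR subline KB-V1 are plated, dosed with compound at multiple concentrations, and incubated 72 h at 37 degrees C; CellTiter-Glo is then added and luminescence read after 10 min.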
* = called active by the depositor; i = inactive; u = inconclusive; x = not tested or not shown; ! = not active in a repeat; [ ] = dose if it differs, or a comment. Compounds with a hit are over-represented: about 8.9% of the library has one in this group of screens. Unless noted, the call rests on the fitted dose curve; in most records, active means well fitted curve in the direction sought with a large enough effect; inconclusive means small, poorly fitted or top-dose-only effect, or another doubt; inactive means no such curve, though single readings can be large; an effect the other way counts as inactive or inconclusive.

SMILES	D3 antag	SW480 rereplic	MCF10A rerep	KB-3-1 tox	D3 ag	KB-V1 cytotox
CC1=Nc2cc(C(=O)NCCCOC(C)C)ccc2Sc2ccccc21	-12	u	7.3µM*	u	0	u
CC(=O)Nc1ccc(NC(=O)CSc2ncnc3sc(C)c(C)c23)cc1	1	-5%	19%	i	-6	u
NC(=S)c1cc2ccc(O)cc2oc1=O	-68*	10µM*	21µM*	i	-25	i
COc1ccc(-c2cc(-c3ccc4c(c3)NC(=O)CO4)nc3c2COc2ccc(C)cc2-3)cc1	x	x	x	i	3	u
O=C(COc1ccc(F)cc1)NCCN1CCCC1	-57*	u	14%	i	-15	u
Cc1sc2ncnc(N3CCN(CCOc4ccc(Cl)cc4)CC3)c2c1C	-27	u	18µM*	u	39*	u
Nc1cccc(/C=C2\C=Cc3ccccc32)c1	x	x	x	i	x	i
CCN1C(=O)/C(=C/C=C2/SCCN2C)SC1=S	-17	-8%	-2%	i	-10	i
COC(=O)c1cccc(/C=N/NC(N)=S)c1O	-22	u	24%	u	-8	15µM*
COc1ccc(-c2csc(N3CCN(S(=O)(=O)c4ccc5c(c4)NC(=O)CO5)CC3)n2)cc1	18	9.2µM*	33%	u	1	u
O=C(NCC(=O)N1CC=C(c2ccccc2)CC1)c1ccccc1Br	18	-26%	8.2µM*	u	3	u
CN(C)C(CNC(=O)c1ccc(Br)cc1)c1ccco1 (configuration not stated)	-63*	-4%	u	i	-25	i
COC(=O)c1[nH]c2ccccc2c1NC(=O)CN1CCCCCC1	-53*	-2%	-3%	i	8	i
Cc1cccc(-c2noc(-c3ccc(NC4CCCC4)c([N+](=O)[O-])c3)n2)c1	x	x	x	i	-2	i
CCOc1ccc(C2=CS/C(=C(\C#N)c3nnc4n3CCCCC4)N2CC)cc1	15	1%	1%	i	11	21µM*
Cc1ccc(S(=O)(=O)N2CCN(C(=O)CN3CCCSc4ccccc43)CC2)cc1	-55*	3%	16%	i	-12	i
CCOC(=O)/C(C#N)=C/c1ccc(OCC(=O)Nc2ccc(C)c(C)c2)c(OC)c1	12	-5%	0%	i	-15	i
Cc1ccc(-n2ncc(C(=O)N3CCN(Cc4ccccc4)CC3)c2C2CCN(C(=O)OC(C)(C)C)CC2)c(C)c1	x	x	x	i	1	u
Cc1ccc(CNS(=O)(=O)c2c(C(=O)N3CCC(C)CC3)c(C)n(C)c2C)cc1	x	x	x	x	1	x
COc1ccc(NS(=O)(=O)c2ccc3oc(SC)nc3c2)cc1	18	-3%	u	u	4	u
CC(=O)Nc1nnc(COc2ccccc2)s1	8	18µM*	-2%	i	-2	i
CC(=C/c1ccccc1)/C=N/Nc1nc(N2CCCCC2)nc(N2CCCCC2)n1	15	-7%	-4%	i	32*	u
Cc1cc(Nc2cccc([N+](=O)[O-])c2)c2cccc(C)c2n1	-15	-6%	-1%	i	-18	i
Cc1cccc(C(=O)NCN2CCN(c3ccccc3C#N)CC2)c1	-76*	-9%	-2%	i	-81	i
CCc1ccccc1NS(=O)(=O)c1ccc(OC)c2ncccc12	80	-6%	3%	i	31*!	i
SMILES	D3 antag	SW480 rereplic	MCF10A rerep	KB-3-1 tox	D3 ag	KB-V1 cytotox
CN(C)S(=O)(=O)c1cccc(C(=O)Nc2ccc(C(=O)Nc3cccc(S(N)(=O)=O)c3)cc2)c1	-23	1%	0%	i	-12	i
Cc1cccc(C)c1N1CCN(C(=O)Nc2ccc3c(c2)OCCO3)CC1	u	9%	7%	i	-3	4.6µM*
Cc1c(O)c2c(c(C(=O)/C=C/c3ccccc3)c1O)OC(C)(C)C=C2	x	x	x	i	x	i
Oc1c(CN2CCN(c3ccccn3)CC2)cc(Cl)c2cccnc12	-128*	7.3µM*	u	u	-49	5.2µM*
COCCCNC(=O)C1CCN(C(=O)c2cnn(-c3ccccc3)c2-n2cccc2)CC1	x	x	x	i	1	i
COc1ccc(-n2c(C)nc3c(cnn3-c3ccc(C)cc3)c2=O)cc1	22	-15%	u	i	15	i
CCCn1c2ccc(F)cc2c2nnc(SCCN(CC)CC)nc21	x	x	x	x	-26	x
O=C(NC1CC(=O)N(c2ccc(Cl)cc2)C1)c1ccc2c(c1)OCO2 (configuration not stated)	x	x	x	x	-29	x
CC(C)C(NC(=O)OCc1ccccc1)C(=O)OCC(=O)N1CCCCC1 (configuration not stated)	-8	-3%	6%	i	6	u
CC/C(=N\NC(=O)c1c[nH]c2ccccc12)c1cccs1	40	-3%	-18%	i	1	16µM*
CN(Cc1ccccc1)C(=O)c1cc(-c2cccc(Cl)c2)on1	x	x	x	i	-14	i
CCC(=O)N1CCN(c2ccc(NC(=S)NC(=O)c3ccc(OC)c([N+](=O)[O-])c3)cc2)CC1	-30	6%	-1%[9.22 µM]	i	-6	i
CCOC(=O)c1c(C)oc2nc(C)nc(N3CCN(c4cccc(C(F)(F)F)c4)CC3)c12	x	x	x	u	5	16µM*
C#CCOCCOCCOCCNc1nc(N2CCN(C(=O)CCCCCCCCCCNC(=O)[C@@H]([C@H](C)O)n3cc(C)nn3)CC2)nc(N2CCN(C(=O)CCCCCCCCCCNC(=O)[C@@H]([C@H](C)O)n3cc(C)nn3)CC2)n1	12	2%	13µM*	u	28	i
O=C(CN1C(=O)CCc2cc(S(=O)(=O)N3CCOCC3)ccc21)Nc1cccc(Cl)c1	x	x	x	i	2	i
CC(C)C[C@H](NC(=O)OC(C)(C)C)C(=O)N[C@@H](CO)[C@H](O)[C@@H]1C[C@@H]1C(=O)NC1CC1	u	-1%	-3%	i	10	i
COc1ccccc1-c1cc(NC=O)c2ncc(-c3ccc(S(C)(=O)=O)cc3)n2c1	12	x	x	13µM*	4	16µM*
COc1ccc(S(=O)(=O)c2snnc2C)cc1	7	14%	2%	i	1	u
